Experimental data as given in PubChem BioAssay (NCATS).
Results filed as inconclusive are left out. Calls of active or inactive are those of the source. The call rests on the fitted dose curve; in most records, active means well fitted curve in the direction sought with a large enough effect; inconclusive means small, poorly fitted or top-dose-only effect, or another doubt; inactive means no such curve, though single readings can be large; an effect the other way counts as inactive or inconclusive. *1 amine or outer side, *2 acyl side, *3 side chain or, on linkers, in order; H or OH if unused. Where a SMILES comes first, the peptide text is derived from it. Bridges are numbered along the chain shown (N, C = ends). X6 = O=C(CCC[*:2])[*:1]

How the values were obtained:
NIH3T3 = test: qHTS assay to identify novel small-molecules to repurpose for Merkel cell carcinoma treatment (AID 1296009); conditions: MCC and control cell lines, CellTiter-Glo viability, 72 h; at 44.8 µM (top of the series) unless noted; further: nearly all actives have a fitted effect of over 60% in size
Method in brief: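 72 hr, 37 degree celsius; NPC 8-pt / MIPE 11-pt dose response; compound pinned in DMSO; CellTiter-Glo, 10 min RT, luminescence; normalized to no-cell and DMSO controls.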

C33A = test: Primary qHTS to identify gynecologic anti-cancer compounds using libraries of approved drugs and bioactive compounds (AID 1345084); conditions: Gynecologic cancer cell panel viability, ATPlite luminescence, 48 h; series mostly up to 57.5 µM; further: on the % scale 0 is the no-effect control and ±100 the full control effect; nearly all actives have a fitted effect of over 55% in size
Method in brief: (§1)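 Cells, 1,000 per well, plated 16 h, then exposed 48 h at 37 C to compounds. Viability by ATPlite luminescence after 15 min at room temperature.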

CAOV3 = test: as above; conditions: Gynecologic cancer cell panel viability, ATPlite luminescence, 48 h; series mostly up to 57.5 µM
Method in brief: as §1

CASKI = test: as above; conditions: Gynecologic cancer cell panel viability, ATPlite luminescence, 48 h; series mostly up to 57.5 µM
Method in brief: as §1

NS(=O)(=O)NCCNc1nonc1C(=Nc1ccc(F)c(Br)c1)NO
inactive: outcome (NIH3T3) | Potency (C33A) | Potency (CAOV3) | Potency (CASKI)

CCOC(=O)Nc1nc2ccccc2[nH]1
inactive: outcome (NIH3T3) | Potency (C33A) | Potency (CAOV3) | Potency (CASKI)

OC[C@H]1O[C@@H](Oc2ccc(O)c3cccc(O)c23)[C@H](O)[C@@H](O)[C@@H]1O
inactive: outcome (NIH3T3) | Potency (C33A) | Potency (CAOV3) | Potency (CASKI)

C=CC(C)(C)C1(CC2NC(=O)C3CCCN3C2=O)C(=O)Nc2cc3c(cc21)C=CC(C)(C)O3 (stereo not drawn)
inactive: outcome (NIH3T3) inactive [at 17.4 µM] | Potency (C33A) | Potency (CAOV3) | Potency (CASKI)

COC(=O)[C@H](CC1C=NC=N1)NCC12CC3CC(CC(C3)C1)C2 (stereo partly drawn)
inactive: outcome (NIH3T3) | Potency (C33A) | Potency (CAOV3) | Potency (CASKI)

CC(C)(C)NCc1cc(Nc2ccnc3cc(Cl)ccc23)c2c(c1O)CCCC2
inactive: outcome (NIH3T3) inactive [at 0.588 µM] | activity change, negative = cytotoxicity (C33A) 15.8% [at 0.462 µM] | activity change, negative = cytotoxicity (CAOV3) -2.51% [at 0.462 µM] | activity change, negative = cytotoxicity (CASKI) 10.8% [at 0.462 µM]

c1ccc(Cc2ncc3c(n2)CCNCC3)cc1
inactive: outcome (NIH3T3) | Potency (C33A) | Potency (CAOV3) | Potency (CASKI)

O=C(NN1CCCCC1)c1nn(-c2ccc(Cl)cc2Cl)c(-c2ccc(C#Cc3ccc(C(F)(F)F)cc3)s2)c1CNS(=O)(=O)N1CCCC1
inactive: outcome (NIH3T3) | Potency (C33A) | Potency (CAOV3) | Potency (CASKI)

NC1CCC(N[C@@H]2C[C@H]2c2ccccc2)CC1 (stereo partly drawn)
inactive: outcome (NIH3T3) | Potency (C33A) | Potency (CAOV3) | Potency (CASKI)

C#Cc1cnc2[nH]c(=O)n(C(CC)CC)c2n1
inactive: outcome (NIH3T3) | Potency (C33A) | Potency (CAOV3) | Potency (CASKI)

C=C[C@H]1[C@H](O[C@@H]2O[C@H](CO[C@@H]3OC[C@](O)(CO)[C@H]3O)[C@@H](O)[C@H](O)[C@H]2O)OC=C2C(=O)OCC[C@H]21
inactive: outcome (NIH3T3) inactive [at 17.4 µM] | Potency (C33A) | Potency (CAOV3) | Potency (CASKI)

COC(=O)C1C(c2ccc(O)cc2)C(C(=O)OC)C1c1ccc(O)cc1 (stereo not drawn)
inactive: outcome (NIH3T3) | Potency (C33A) | Potency (CAOV3) | Potency (CASKI)

C=C1CC[C@H]2[C@@H](/C=C(\C)C(=O)[C@@]3(OC(C)=O)C[C@H](C)[C@H](OC(C)=O)[C@@H]3[C@H]1OC(C)=O)C2(C)C
inactive: outcome (NIH3T3) inactive [at 17.4 µM] | Potency (C33A) | Potency (CAOV3) | Potency (CASKI)

Cc1onc(-c2ccccc2)c1C(=O)N[C@@H]1C(=O)N2[C@@H]1SC(C)(C)[C@@H]2C(=O)O
inactive: outcome (NIH3T3) | Potency (C33A) | Potency (CAOV3) | Potency (CASKI)

C=C[C@H]1[C@H](O[C@@H]2O[C@H](CO)[C@@H](O)[C@H](O)[C@H]2O)OC=C2C(=O)OCC[C@]21O
inactive: outcome (NIH3T3) | Potency (C33A) | Potency (CAOV3) | Potency (CASKI)

Nc1nc(CC(=O)Nc2ccc(CCNCC(O)c3ccccc3)cc2)cs1 (stereo not drawn)
inactive: outcome (NIH3T3) | Potency (C33A) | Potency (CASKI)

c1ccc(C(OC2CCN(CCCc3nn[nH]n3)CC2)c2ccccc2)cc1
inactive: outcome (NIH3T3) | Potency (C33A) | Potency (CASKI)

C=C(C(=O)O)[C@@H]1CC=C2CCC[C@H](C)[C@@]2(C)C1
inactive: outcome (NIH3T3) | Potency (C33A) | Potency (CAOV3) | Potency (CASKI)

CC1(CCC(=O)O)C(=O)C=CC23CC4CC(OC4(C)C2O)C13 (stereo not drawn)
inactive: outcome (NIH3T3) | Potency (C33A) | Potency (CASKI)

CC12CC34C=CC(=O)C(C)(CCC(=O)O)C3C(CC1C4)O2 (stereo not drawn)
inactive: outcome (NIH3T3) | Potency (C33A) | Potency (CAOV3) | Potency (CASKI)

C[C@H]1CN(C[C@H](Cc2ccccc2)C(=O)NCC(=O)O)CC[C@@]1(C)c1cccc(O)c1
inactive: outcome (NIH3T3) | Potency (C33A) | Potency (CASKI)

Cc1c(N2C(=O)c3ccc(C(=O)O)cc3C2=O)c(=O)n(-c2ccccc2)n1C
inactive: outcome (NIH3T3) | Potency (C33A) | Potency (CASKI)

COc1cc(/C=C/C(=O)OC2CC3CCC2(C)C3(C)C)ccc1O (stereo not drawn)
inactive: outcome (NIH3T3) | Potency (C33A) | Potency (CASKI)

CC1C/C=C/C=C\CCCCC(O)C/C=C/C(=O)O1 (stereo not drawn)
inactive: outcome (NIH3T3) | Potency (C33A) | Potency (CASKI)

COc1ccc(C(OC2OC(CO)C(O)C(O)C2O)C(C)O)cc1 (stereo not drawn)
inactive: outcome (NIH3T3) | Potency (C33A) | Potency (CASKI)

CC[C@H](C)[C@@H]1NC(=O)[C@H](Cc2ccc(OC)cc2)NC(=O)CCCSC[C@@H](C(=O)N2CCC[C@H]2C(=O)N[C@@H](CC(C)C)C(=O)NCC(N)=O)NC(=O)[C@H](CC(N)=O)NC(=O)[C@H](CCC(N)=O)NC1=O (Y(Me)IQNCPLG-NH2; linker N-5 via X6)
inactive: outcome (NIH3T3) | Potency (C33A) | Potency (CASKI)

O=C1Nc2ccc(O)cc2O[C@H]1O[C@@H]1O[C@H](CO)[C@@H](O)[C@H](O)[C@H]1O
inactive: outcome (NIH3T3) | Potency (C33A) | Potency (CAOV3) | Potency (CASKI)

COc1cc(C2c3cc(O)c(OC)cc3CC(CO)C2CO)ccc1O (stereo not drawn)
inactive: outcome (NIH3T3) | Potency (C33A) | Potency (CAOV3) | Potency (CASKI)
